Records with an inconclusive call do not appear. Activity calls are given as the source filed them. Unless noted, calls come from the whole dose curve; as a rule, active = well fitted curve in the direction sought with a large enough effect in the repeat runs; inconclusive = weak or mixed curves; inactive = no such curve, though single readings can be large; an effect the other way counts as inactive or inconclusive. Positions of bridges follow the written chain, without caps; N, C: chain ends. Non-standard residues stand in square brackets, D forms with d. Residues, ends and D or L forms follow the SMILES beside them. hArg = N=C(N)NCCCC[C@H](N)C(=O)O; Mpa = O=C(O)CCS
Columns and labels:
[1] = qHTS assay to identify small molecule agonists of the TGF-beta/Smad signaling pathway (AID 1346859; active = well fitted activation curve with a large enough effect in the signal ratio in the repeat runs, not every such curve was filed as active; the % refers to the signal ratio; note: series mostly up to about 77 µM)
How it was run: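 Stable Smad binding element-beta-lactamase HEK 293T cells; 5 hr compound exposure at 37 C under 5% CO2; 2 hr room-temperature substrate step; fluorescence excited at 405 nm, collected at 460 nm and 530 nm.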

[2] = target: Thyrotropin-releasing hormone receptor (Homo sapiens) (UniProt P34981); test: qHTS assay to identify small molecule antagonists of the thyrotropin-releasing hormone receptor (TRHR) signaling pathway (AID 1346877; active = well fitted inhibition curve with a large enough effect in the repeat runs, not every such curve was filed as active; note: series mostly up to about 51 µM)
How it was run: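 Screening used HEK293 cells engineered with TRHR, with a brief 5 min room-temperature compound exposure preceding addition of TRH to 1 nM. The read-out was kinetic calcium-dye fluorescence, concentration-response from 15 doses in triplicate.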

[3] = target: Thyrotropin-releasing hormone receptor (Homo sapiens) (UniProt P34981); test: qHTS assay to identify small molecule agonists of the thyrotropin-releasing hormone receptor (TRHR) signaling pathway (AID 1346891; calls by dose curve;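 note: HEK293 cells expressing TRHR with calcium dye readout; series mostly up to about 58 µM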)
How it was run: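 In 1536-format, 1500 TRHR-Hek293 cells per well grew 18 h, took up calcium dye for 2 h at 37 °C, received compound, and were read kinetically; 15-point titrations, triplicates.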

[4] = Human pregnane X receptor (PXR) small molecule agonists, qHTS cell viability counter screen (AID 1346977); note: nearly all actives have a fitted effect of over 50% in size
How it was run: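 Readout is CellTiter-Fluor fluorescence from PXR-Luc HepG2 cells. Plated cells rested 5hr, then were treated with compounds for 24hr at 37C and 5% CO2, with reagent present during the last hour.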

[5] = Caspase-3/7 induction in HepG2 cells by small molecules, qHTS assay (AID 1346978); note: nearly all actives have a fitted effect of over 15% in size
How it was run: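 Wild-type HepG2 cells, 2,000/well, settled 5 hr at 37 C and 5% CO2, then compound-treated for 17 hr; caspase-3/7 activity read by luminescent Caspase-Glo 3/7 after 30 min at room temperature.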

[6] = Caspase-3/7 induction in CHO-K1 cells by small molecules, qHTS cell viability counter screen (AID 1346979); note: nearly all actives have a fitted effect of over 35% in size; note: potency is the fitted concentration of half-maximal effect
How it was run: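 To flag cytotoxic compounds, treated CHO-K1 wild-type cells were given CellTiter-Fluor at 16hr and read fluorescently after 1hr at 37C; the caspase-3/7 luminescence was measured in these same wells.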

[7] = Caspase-3/7 induction in CHO-K1 cells by small molecules, qHTS assay (AID 1346980); note: nearly all actives have a fitted effect of over 15% in size
How it was run: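 Wild-type CHO-K1 cells exposed to compounds for 17hr at 37 C, 5% CO2. Caspase-3/7 activity then measured by Caspase-Glo 3/7 luminescence after 30min at room temperature.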

[8] = Caspase-3/7 induction in HepG2 cells by small molecules, qHTS cell viability counter screen (AID 1346981); note: series mostly up to about 92 µM; nearly all actives have a fitted effect of over 30% in size
How it was run: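 Multiplexed with the caspase-3/7 assay: HepG2 cells, 16 hr compound treatment, CellTiter-Fluor viability detection by fluorescence.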

[9] = target: Nuclear receptor subfamily 1 group I member 2 (Homo sapiens) (UniProt O75469); test: Human pregnane X receptor (PXR) small molecule agonists, qHTS assay (AID 1346982); note: nearly all actives have a fitted effect of over 35% in size; note: potency is the fitted concentration of half-maximal effect
How it was run: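 We seeded PXR-Luc HepG2 cells in assay medium containing 5% charcoal-stripped FBS, added compounds 5 hr later, incubated 24 hr, and read luminescence with ONE-Glo reagent.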

[10] = target: Cytochrome P450 2D6 (Homo sapiens) (UniProt P10635); test: Cytochrome P450 Family 2 Subfamily D Member 6 (CYP2D6) small molecule antagonists: luciferase reporter qHTS assay (AID 1671196); note: nearly all actives have a fitted effect of over 50% in size; note: potency is the fitted concentration of half-maximal effect; for activity change, negative = inhibition: series mostly up to about 120 µM
How it was run: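 Luminescence (RLU), read 20 min after detection reagent, indicated CYP2D6 conversion of proluciferin to luciferin during a 1 h NADPH-dependent reaction at room temperature.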

[11] = target: Cytochrome P450 2C19 (Homo sapiens) (UniProt P33261); test: Cytochrome P450 Family 2 Subfamily C Member 19 (CYP2C19) small molecule antagonists: luciferase reporter qHTS assay (AID 1671197); note: series mostly up to about 120 µM; nearly all actives have a fitted effect of over 65% in size
How it was run: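 Relative luminescence units recorded 20 min after the detection reagent stopped a 1 h, 37C CYP2C19 reaction on proluciferin substrate, which was started by NADPH regeneration following 10 min room-temperature compound preincubation; ketoconazole positive control.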

[12] = target: Cytochrome P450 2C9 (Homo sapiens) (UniProt P11712); test: Cytochrome P450 Family 2 Subfamily C Member 9 (CYP2C9) small molecule antagonists: luciferase reporter qHTS assay (AID 1671198); note: series mostly up to about 120 µM; nearly all actives have a fitted effect of over 50% in size
How it was run: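 P450-Glo proluciferin substrate with CYP2C9 enzyme; 10 min RT preincubation, then NADPH regeneration 1 h at 37C; luciferin detection reagent 20 min RT, luminescence in relative luminescence units.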

[13] = target: Cytochrome P450 1A2 (Homo sapiens) (UniProt P05177); test: Cytochrome P450 Family 1 Subfamily A Member 2 (CYP1A2) small molecule antagonists: luciferase reporter qHTS assay (AID 1671199); note: nearly all actives have a fitted effect of over 50% in size; note: potency is the fitted concentration of half-maximal effect; for activity change, negative = inhibition: series mostly up to about 120 µM
How it was run: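 CYP1A2 turnover of a luminogenic substrate was quantified after 1 h with NADPH regeneration at room temperature. Furafylline served as positive control.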

[14] = target: Voltage-gated inwardly rectifying potassium channel KCNH2 (Homo sapiens) (UniProt Q12809); test: Human Ether-a-go-go-Related Gene (hERG) channel small molecule antagonists: fluorescence cell-based qHTS assay (AID 1671200); note: nearly all actives have a fitted effect of over 50% in size; note: potency is the fitted concentration of half-maximal effect;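 for activity change, negative = inhibition: hERG-expressing U2OS cells given a thallium stimulus after FluxOR II dye loading; series mostly up to about 77 µM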
How it was run: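 Measured: Tl+ flux via fluorescence (480/540 nm) in hERG-expressing U2OS cells after 1 h dye loading at room temperature.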

[15] = target: Cytochrome P450 3A4 (Homo sapiens) (UniProt P08684); test: Cytochrome P450 Family 3 Subfamily A Member 4 (CYP3A4) small molecule antagonists: luciferase reporter qHTS assay (AID 1671201)
How it was run: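 Setup: enzyme-substrate mix, compound pin transfer, 10 min RT. Reaction: NADPH regeneration solution, 1 h RT. Readout: detection reagent stops turnover, luminescence measured after 20 min, expressed in relative luminescence units.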

[16] = target: Nuclear receptor subfamily 1 group I member 2 (Rattus norvegicus) (UniProt Q9R1A7); test: Rat pregnane X receptor (rPXR) activation by small molecules, qHTS assay (AID 1346983); conditions: rPXR luciferase reporter cells, One-Glo luminescence, 24 h; stronger effect = higher value; note: nearly all actives have a fitted effect of over 20% in size
How it was run: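 Cell-based rPXR activation assay: rPXR cells, 2,000 per well, rested 5hr at 37 C, then exposed to compounds in DMSO for 24 hr at 37 C. Luciferase activity read by One-Glo luminescence after 30 min at room temperature.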

[17] = target: Nuclear receptor subfamily 1 group I member 2 (Homo sapiens) (UniProt O75469); test: Human pregnane X receptor (PXR) activation by small molecules, qHTS assay (AID 1346985); note: nearly all actives have a fitted effect of over 40% in size; note: potency is the fitted concentration of half-maximal effect
How it was run: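 DPX-2 cells (HepG2 co-transfected with a PXR response element and a CYP3A4-promoter luciferase construct) were seeded at 2,000 per well, rested 5 hr at 37C, then exposed to DMSO-dissolved compounds for 24 hr. Activation was read as luciferase luminescence.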

[18] = target: Nuclear receptor subfamily 1 group I member 2 (Homo sapiens) (UniProt O75469); test: CYP3A4 induction through human pregnane X receptor (PXR) by small molecules, qHTS assay (AID 1346984); note: nearly all actives have a fitted effect of over 40% in size
How it was run: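 qHTS, concentration-response format: HepG2 DPX-2 line, PXR/CYP3A4-luc. Exposure 24 h, 37C. Substrate Luciferin-IPA 3uM final, 3 h. Detection One-Glo, 30 min RT.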
% is set by controls: 0 for no effect and ±100 for the full control effect.

Chain of Cytochrome P450 1A2 (Homo sapiens) (P05177 whole entry, looked up): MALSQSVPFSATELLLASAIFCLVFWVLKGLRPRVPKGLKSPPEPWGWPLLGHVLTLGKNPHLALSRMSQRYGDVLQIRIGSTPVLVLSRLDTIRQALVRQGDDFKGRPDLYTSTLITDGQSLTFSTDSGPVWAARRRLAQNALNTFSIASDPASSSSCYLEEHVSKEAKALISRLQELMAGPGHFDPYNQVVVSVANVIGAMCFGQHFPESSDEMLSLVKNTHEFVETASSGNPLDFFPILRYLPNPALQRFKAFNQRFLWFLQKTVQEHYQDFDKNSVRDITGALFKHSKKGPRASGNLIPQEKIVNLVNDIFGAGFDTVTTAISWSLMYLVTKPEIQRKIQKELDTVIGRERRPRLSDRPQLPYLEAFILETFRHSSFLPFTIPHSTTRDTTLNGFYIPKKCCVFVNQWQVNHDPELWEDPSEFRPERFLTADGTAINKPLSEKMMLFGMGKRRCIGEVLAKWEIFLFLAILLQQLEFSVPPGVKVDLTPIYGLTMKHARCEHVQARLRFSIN
Chain of Cytochrome P450 2C19 (Homo sapiens) (P33261 whole entry, looked up): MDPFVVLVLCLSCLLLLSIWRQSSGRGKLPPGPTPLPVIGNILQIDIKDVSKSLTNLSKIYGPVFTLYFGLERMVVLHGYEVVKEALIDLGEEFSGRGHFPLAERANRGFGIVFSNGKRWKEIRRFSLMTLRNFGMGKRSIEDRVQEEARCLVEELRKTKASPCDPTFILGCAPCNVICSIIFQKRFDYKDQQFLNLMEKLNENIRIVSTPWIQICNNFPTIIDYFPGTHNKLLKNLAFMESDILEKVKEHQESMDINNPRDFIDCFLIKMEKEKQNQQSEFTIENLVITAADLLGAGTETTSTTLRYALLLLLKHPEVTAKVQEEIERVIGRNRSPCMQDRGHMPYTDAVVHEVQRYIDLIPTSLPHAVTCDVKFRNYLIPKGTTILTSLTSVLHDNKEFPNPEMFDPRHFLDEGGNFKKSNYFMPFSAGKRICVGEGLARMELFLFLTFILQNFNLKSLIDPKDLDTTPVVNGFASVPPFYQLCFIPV
Chain of Thyrotropin-releasing hormone receptor (Homo sapiens) (P34981 whole entry, looked up): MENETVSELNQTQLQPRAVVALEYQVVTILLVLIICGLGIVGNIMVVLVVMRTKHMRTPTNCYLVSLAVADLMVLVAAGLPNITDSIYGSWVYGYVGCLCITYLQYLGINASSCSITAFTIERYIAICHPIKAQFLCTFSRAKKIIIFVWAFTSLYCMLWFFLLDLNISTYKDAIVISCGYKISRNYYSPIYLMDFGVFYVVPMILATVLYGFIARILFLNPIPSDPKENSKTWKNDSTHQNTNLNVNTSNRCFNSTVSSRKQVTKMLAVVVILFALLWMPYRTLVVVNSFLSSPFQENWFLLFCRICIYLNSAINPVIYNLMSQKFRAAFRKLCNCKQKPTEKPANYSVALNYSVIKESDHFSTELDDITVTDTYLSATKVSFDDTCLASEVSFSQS
Chain of Cytochrome P450 3A4 (Homo sapiens) (P08684 whole entry, looked up): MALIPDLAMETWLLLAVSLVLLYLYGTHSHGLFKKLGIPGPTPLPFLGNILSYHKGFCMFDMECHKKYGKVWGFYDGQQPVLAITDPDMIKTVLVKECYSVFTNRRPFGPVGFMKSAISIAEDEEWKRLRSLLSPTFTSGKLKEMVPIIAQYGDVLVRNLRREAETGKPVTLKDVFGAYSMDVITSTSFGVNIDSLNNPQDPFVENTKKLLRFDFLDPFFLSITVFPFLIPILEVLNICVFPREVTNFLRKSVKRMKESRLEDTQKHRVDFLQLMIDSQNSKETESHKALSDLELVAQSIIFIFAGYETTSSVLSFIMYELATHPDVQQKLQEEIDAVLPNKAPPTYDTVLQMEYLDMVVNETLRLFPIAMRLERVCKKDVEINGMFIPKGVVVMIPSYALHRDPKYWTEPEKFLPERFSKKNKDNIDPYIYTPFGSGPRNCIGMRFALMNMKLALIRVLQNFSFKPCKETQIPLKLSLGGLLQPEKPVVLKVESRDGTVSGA
Chain of Cytochrome P450 2D6 (Homo sapiens) (P10635 whole entry, looked up): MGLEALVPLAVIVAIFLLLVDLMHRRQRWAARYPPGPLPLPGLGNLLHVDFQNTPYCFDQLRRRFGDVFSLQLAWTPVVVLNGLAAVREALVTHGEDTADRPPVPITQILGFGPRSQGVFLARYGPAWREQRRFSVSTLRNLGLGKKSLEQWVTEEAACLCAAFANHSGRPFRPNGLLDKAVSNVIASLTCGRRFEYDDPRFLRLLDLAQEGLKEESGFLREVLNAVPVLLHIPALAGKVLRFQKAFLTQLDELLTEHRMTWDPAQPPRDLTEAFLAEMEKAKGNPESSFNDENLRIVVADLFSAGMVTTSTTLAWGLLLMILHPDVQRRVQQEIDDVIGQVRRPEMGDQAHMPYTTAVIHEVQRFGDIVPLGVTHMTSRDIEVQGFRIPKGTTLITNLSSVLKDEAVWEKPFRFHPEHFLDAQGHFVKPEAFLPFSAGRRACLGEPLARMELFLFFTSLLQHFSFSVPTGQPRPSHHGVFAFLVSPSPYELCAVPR
Chain of Nuclear receptor subfamily 1 group I member 2 (Homo sapiens) (O75469 whole entry, looked up): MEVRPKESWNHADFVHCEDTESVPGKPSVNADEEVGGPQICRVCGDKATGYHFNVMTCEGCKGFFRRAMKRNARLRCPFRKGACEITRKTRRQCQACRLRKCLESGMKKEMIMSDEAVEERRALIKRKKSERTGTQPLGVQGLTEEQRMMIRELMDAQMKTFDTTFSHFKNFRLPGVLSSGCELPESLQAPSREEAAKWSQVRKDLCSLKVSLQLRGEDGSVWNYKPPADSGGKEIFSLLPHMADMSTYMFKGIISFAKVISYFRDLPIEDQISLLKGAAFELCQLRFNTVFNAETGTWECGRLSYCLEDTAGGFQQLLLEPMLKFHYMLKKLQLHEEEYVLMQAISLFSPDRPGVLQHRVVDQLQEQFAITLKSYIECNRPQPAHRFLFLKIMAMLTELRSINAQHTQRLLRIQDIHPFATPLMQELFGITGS
Chain of Voltage-gated inwardly rectifying potassium channel KCNH2 (Homo sapiens) (Q12809 whole entry, looked up): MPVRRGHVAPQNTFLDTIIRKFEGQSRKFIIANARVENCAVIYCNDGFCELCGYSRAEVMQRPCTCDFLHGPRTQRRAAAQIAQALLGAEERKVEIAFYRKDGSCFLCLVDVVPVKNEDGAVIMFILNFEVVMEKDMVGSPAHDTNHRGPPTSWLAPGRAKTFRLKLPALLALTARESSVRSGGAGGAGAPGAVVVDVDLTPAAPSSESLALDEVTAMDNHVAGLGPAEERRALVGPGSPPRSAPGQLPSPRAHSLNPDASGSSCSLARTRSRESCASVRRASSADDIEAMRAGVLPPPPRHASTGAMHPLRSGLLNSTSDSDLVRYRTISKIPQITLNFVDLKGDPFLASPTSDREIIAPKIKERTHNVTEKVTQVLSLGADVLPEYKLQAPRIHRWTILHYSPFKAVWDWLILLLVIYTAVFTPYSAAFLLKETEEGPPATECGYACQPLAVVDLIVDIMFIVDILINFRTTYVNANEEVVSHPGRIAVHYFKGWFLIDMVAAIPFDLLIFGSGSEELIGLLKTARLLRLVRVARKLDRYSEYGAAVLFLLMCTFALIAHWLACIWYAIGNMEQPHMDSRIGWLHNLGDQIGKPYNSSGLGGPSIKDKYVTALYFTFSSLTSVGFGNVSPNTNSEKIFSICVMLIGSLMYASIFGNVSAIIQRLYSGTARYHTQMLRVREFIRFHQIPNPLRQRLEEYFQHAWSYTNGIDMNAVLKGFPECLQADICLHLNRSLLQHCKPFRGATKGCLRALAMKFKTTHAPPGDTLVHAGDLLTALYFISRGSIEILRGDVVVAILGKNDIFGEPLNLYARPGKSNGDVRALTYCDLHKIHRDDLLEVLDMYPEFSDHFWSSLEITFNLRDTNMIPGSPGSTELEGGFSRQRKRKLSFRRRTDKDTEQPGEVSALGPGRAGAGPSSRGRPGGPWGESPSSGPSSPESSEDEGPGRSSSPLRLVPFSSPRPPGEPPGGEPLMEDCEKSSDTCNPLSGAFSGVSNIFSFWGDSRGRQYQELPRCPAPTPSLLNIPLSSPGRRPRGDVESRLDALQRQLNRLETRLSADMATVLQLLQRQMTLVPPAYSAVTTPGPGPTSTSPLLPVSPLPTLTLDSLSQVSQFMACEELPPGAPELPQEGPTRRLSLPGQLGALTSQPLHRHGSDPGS
Chain of Cytochrome P450 2C9 (Homo sapiens) (P11712 whole entry, looked up): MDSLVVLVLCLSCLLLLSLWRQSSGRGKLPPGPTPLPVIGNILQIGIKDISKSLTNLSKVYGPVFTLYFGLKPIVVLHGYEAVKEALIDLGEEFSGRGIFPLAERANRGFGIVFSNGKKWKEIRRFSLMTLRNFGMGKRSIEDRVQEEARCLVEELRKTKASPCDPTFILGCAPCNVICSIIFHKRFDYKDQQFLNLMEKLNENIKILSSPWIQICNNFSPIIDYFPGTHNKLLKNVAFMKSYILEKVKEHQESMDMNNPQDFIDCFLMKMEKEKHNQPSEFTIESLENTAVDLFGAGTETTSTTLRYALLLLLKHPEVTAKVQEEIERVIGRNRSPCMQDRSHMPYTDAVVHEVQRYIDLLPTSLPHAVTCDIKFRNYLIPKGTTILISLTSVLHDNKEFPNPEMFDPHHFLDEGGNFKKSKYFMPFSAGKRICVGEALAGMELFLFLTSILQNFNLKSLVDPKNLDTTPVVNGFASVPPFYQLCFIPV
Chain of Nuclear receptor subfamily 1 group I member 2 (Rattus norvegicus) (Q9R1A7 whole entry, looked up): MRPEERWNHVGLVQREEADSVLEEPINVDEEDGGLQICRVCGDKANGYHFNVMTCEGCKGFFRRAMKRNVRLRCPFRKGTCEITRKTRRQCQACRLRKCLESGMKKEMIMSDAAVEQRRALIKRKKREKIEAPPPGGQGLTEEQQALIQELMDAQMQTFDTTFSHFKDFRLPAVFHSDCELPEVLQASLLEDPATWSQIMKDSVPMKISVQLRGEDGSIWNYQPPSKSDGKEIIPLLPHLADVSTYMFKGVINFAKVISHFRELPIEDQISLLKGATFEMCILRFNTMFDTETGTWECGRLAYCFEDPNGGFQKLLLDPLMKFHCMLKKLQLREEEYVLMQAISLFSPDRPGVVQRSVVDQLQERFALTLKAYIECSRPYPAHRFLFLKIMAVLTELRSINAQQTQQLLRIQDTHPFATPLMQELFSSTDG

O=[N+]([O-])c1c(Cl)cc(Cl)cc1Cl
inactive: outcome [1] | outcome [2] | outcome [3] | outcome [4] | outcome [5] | Potency [6] | outcome [7] | outcome [8] | Potency [9] | Potency [10] | Potency [11] | Potency [12] | Potency [14] | Potency [15]
active: Potency [13] 39.5 µM

CCCSSCCC
inactive: outcome [1] | outcome [2] | outcome [3] | outcome [4] | outcome [5] | Potency [6] | outcome [7] | outcome [8] | Potency [9] | Potency [10] | Potency [11] | Potency [12] | Potency [14] | Potency [15]

CC(C)CCOC(=O)c1ccccc1
inactive: outcome [1] | outcome [2] | outcome [3] | outcome [4] | outcome [5] | Potency [6] | outcome [7] | outcome [8] | Potency [9] | Potency [10] | Potency [11] | Potency [12] | Potency [14] | Potency [15]

CCOC(CN1CCN(CC(C)C(=O)c2ccccc2)CC1)c1ccccc1 (stereo not drawn)
active: Potency [9] 14.6 µM | Potency [17] 10 µM | Potency [10] 213 nM | Potency [14] 10.4 µM
inactive: activation [1] -2.36% [at 15.8 µM] | activity, negative = inhibition [2] -3.1% [at 10.5 µM] | activation [3] 0.148% [at 11.8 µM] | activity change, negative = cytotoxicity [4] -0.628% [at 19 µM] | caspase activation [5] 0.292% [at 19 µM] | activity change, negative = cytotoxicity [6] 0.23% [at 19 µM] | caspase-3/7 activation [7] 0.336% [at 19 µM] | activity change, negative = cytotoxicity [8] -1.17% [at 19 µM] | max activation [16] 1.41% | activity change, negative = inhibition [13] 12.6% [at 23.6 µM] | activity change, negative = inhibition [15] 51.9% [at 23.6 µM]

CN(C)CCCCl
inactive: outcome [1] | outcome [2] | outcome [3] | outcome [4] | outcome [5] | Potency [6] | outcome [7] | outcome [8] | Potency [9] | Potency [10] | Potency [11] | Potency [12] | Potency [13] | Potency [14] | Potency [15]

NC(=O)[C@@H]1CSSCCC(=O)N[C@@H](CCCCN=C(N)N)C(=O)NCC(=O)N[C@@H](CC(=O)O)C(=O)N[C@@H](Cc2c[nH]c3ccccc23)C(=O)N2CCC[C@H]2C(=O)N1 ([Mpa][hArg]GDWPC-NH2; disulfide 1-7)
inactive: outcome [1] | outcome [2] | outcome [3] | outcome [4] | outcome [5] | outcome [7] | outcome [8] | Potency [9] | max activation [16] -0.95% | Potency [18] | Potency [17] | Potency [10] | Potency [11] | Potency [12] | Potency [13] | Potency [14] | Potency [15]
active: Potency [6] 10.6 µM

N[C@@H](CSCCCO)C(=O)O
inactive: activation [1] 6.83% [at 15.8 µM] | activity, negative = inhibition [2] -0.484% [at 10.5 µM] | activation [3] -0.038% [at 11.8 µM] | activity change, negative = cytotoxicity [4] 9.45% [at 19 µM] | caspase activation [5] -0.396% [at 19 µM] | activity change, negative = cytotoxicity [6] 1.3% [at 19 µM] | caspase-3/7 activation [7] 0.125% [at 19 µM] | activity change, negative = cytotoxicity [8] -2.1% [at 19 µM] | activation [9] -4.99% [at 19 µM] | max activation [16] -2.52% | Potency [18] | Potency [17] | activity change, negative = inhibition [11] 3.16% [at 23.6 µM] | activity change, negative = inhibition [12] 4.77% [at 23.6 µM] | activity change, negative = inhibition [13] 12.2% [at 23.6 µM] | activity change, negative = inhibition [14] 17.6% [at 15.8 µM] | activity change, negative = inhibition [15] 15.6% [at 23.6 µM]

CC(C)OC(=O)CCC(=O)OC(C)C
inactive: outcome [1] | outcome [2] | outcome [3] | outcome [4] | outcome [5] | Potency [6] | outcome [7] | outcome [8] | Potency [9] | Potency [10] | Potency [11] | Potency [12] | Potency [13] | Potency [14] | Potency [15]

Source: PubChem BioAssay (Tox21)
